Measured values from article PMC4336329 (PLoS ONE, 2015).
The campaign covered roughly 310,000 compounds. About 14,000 (4.5%) showed an effect of 50% or more. Effects have a minus sign here. What follows is part of a selection rich in strong results, with near analogues and random picks from the rest.

These compounds were tested against human ether-à-go-go-related gene (hERG) potassium channel (human, UniProt Q12809) (assay: primary screen, population patch clamp on CHO cells stably expressing hERG; higher = less effect of the substance).
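Further: peak tail current of the secondary pulse compared with the same well before compound.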

human ether-à-go-go-related gene (hERG) potassium channel, sequence (Q12809 whole entry, looked up): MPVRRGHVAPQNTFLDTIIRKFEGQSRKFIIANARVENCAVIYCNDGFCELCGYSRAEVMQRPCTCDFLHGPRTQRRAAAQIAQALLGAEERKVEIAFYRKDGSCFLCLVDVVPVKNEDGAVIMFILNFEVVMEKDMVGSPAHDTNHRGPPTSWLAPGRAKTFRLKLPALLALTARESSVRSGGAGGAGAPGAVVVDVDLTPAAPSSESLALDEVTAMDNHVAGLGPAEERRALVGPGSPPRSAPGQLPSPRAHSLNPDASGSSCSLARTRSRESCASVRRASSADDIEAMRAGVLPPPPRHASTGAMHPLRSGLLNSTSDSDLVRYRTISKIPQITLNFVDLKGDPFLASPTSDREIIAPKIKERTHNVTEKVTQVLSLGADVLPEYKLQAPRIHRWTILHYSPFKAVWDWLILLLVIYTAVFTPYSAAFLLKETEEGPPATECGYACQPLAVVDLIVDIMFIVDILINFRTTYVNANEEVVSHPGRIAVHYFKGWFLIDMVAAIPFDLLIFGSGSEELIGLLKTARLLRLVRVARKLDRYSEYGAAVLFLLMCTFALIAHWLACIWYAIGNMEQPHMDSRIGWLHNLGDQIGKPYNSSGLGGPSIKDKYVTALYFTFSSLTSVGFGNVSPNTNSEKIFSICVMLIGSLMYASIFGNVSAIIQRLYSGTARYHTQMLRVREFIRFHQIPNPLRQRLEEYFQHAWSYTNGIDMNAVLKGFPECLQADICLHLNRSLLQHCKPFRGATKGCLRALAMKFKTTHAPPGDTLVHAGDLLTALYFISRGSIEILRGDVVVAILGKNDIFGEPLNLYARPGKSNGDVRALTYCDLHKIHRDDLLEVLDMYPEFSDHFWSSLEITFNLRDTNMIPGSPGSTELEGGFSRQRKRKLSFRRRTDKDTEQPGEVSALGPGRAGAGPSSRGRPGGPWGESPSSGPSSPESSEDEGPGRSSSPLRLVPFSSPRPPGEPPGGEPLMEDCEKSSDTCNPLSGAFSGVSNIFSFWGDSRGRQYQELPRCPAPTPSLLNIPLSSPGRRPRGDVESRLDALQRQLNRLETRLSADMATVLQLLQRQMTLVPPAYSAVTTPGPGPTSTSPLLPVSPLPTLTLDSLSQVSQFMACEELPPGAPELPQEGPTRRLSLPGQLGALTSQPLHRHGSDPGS

| SMILES | hERG current change (%, negative = inhibition) at 10uM [%] |
| --- | --- |
| COc1ccc(C(=O)N=C2SC3CS(=O)(=O)CC3N2Cc2ccccc2)cc1OC (stereo not shown) | 13.3 |
| O=C(CNS(=O)(=O)c1ccc(Br)s1)N1CCN(c2ccc(F)cc2)CC1 | -25.2 |
| N#Cc1ccc(C(=O)Nc2ccc([N+](=O)[O-])cc2)c(F)c1 | 4.42 |
| CCCCN(C)CCCNC(=O)c1cc(-c2cccs2)nc2ccccc12 | -85.6 |
| COc1ccccc1NC(=O)N(Cc1ccco1)Cc1cc2cc(C)cc(C)c2[nH]c1=O | -2.39 |
| Cc1ccc(C2C(=O)N(C3CCCC3)CC(=O)N2C2CCCCC2)cc1 (stereo not shown) | -25.4 |
| COc1cccc(C2NC(CC(C)C)(C(=O)O)C3C(=O)N(Cc4ccccc4)C(=O)C23)c1O (stereo not shown) | 10.2 |
| CC(=O)N1CCCN(Cc2cn(-c3ccc(C)cc3)nc2-c2cccc(C)c2)CC1 | -43 |
| Cc1ccc(C)n1CCN1CCN(C(=O)CC#N)CC1 | 16.3 |
| Cc1ccc(N2C(=O)C(Cc3ccc(O)cc3)NC2=S)cc1C (stereo not shown) | -7.04 |
| O=C(CN1CCN(c2ccccc2F)CC1)c1ccc(O)cc1O | 14.2 |
| O=C(Nc1ccc(Oc2cccnc2)cc1)C1CCN(Cc2cccc(Cl)c2)CC1 | -52.8 |
| CN(C)c1nc(N)c([N+](=O)[O-])c(NCc2ccccc2)n1 | 4.16 |
| Cc1cc(C(=O)O[C@H]2[C@H](Cc3ccccc3)NS(=O)(=O)[C@H]3C[C@@H]4C=C[C@]23O4)ccc1[N+](=O)[O-] | -1.67 |
| CC(C)(C)OC(=O)NC(Cc1ccccc1)C(=O)O (stereo not shown) | -50.5 |
| O=C(CN1C(=O)COc2ccccc21)NCCN1CCCC1 | 13.6 |
| CC(C)O.COC(=O)Nc1ccc2c(c1)N(C(=O)CCN1CCN3CCCC3C1)c1ccccc1CC2.Cl.O (stereo not shown) | 1.43 |
| O=c1c2ccccc2nc2c3ccccc3c(NCc3ccccn3)nn12 | -13.5 |
| O=C1COc2ccc(S(=O)(=O)CCC(=O)N3CCN(c4ccccc4)CC3)cc2N1 | -13.1 |
| O=S(=O)(/N=C(/c1ccccc1)N1CCOCC1)c1ccc(F)cc1 | 23.7 |
| O=C(CSc1nnc(-c2cccnc2)n1Cc1ccco1)NCc1ccc2c(c1)OCO2 | -33.2 |
| Cc1nnc(SCC(=O)NC2CCCCCC2)n1C | 23.4 |

| SMILES | hERG current change (%, negative = inhibition) at 10uM [%] |
| --- | --- |
| CCOc1ccc(NC(=O)CCN2CCN(c3ccccc3OC)CC2)cc1 | -33.8 |
| COc1ccc(-c2nnc(NC(=O)c3ccc(S(=O)(=O)N(C)CC4CCCO4)cc3)o2)c(OC)c1 (stereo not shown) | 10.3 |
| CCCOc1ccccc1-c1nc2c([nH]1)c(=O)[nH]c(=O)n2C | 8.5 |
| COc1cc(CNCCO)cc(Br)c1OCc1ccccc1Cl.Cl | -3.45 |
| COc1cc(-c2cc(C(=O)Nc3ccc(S(=O)(=O)Nc4ncccn4)cc3)c3ccccc3n2)cc(OC)c1OC | -7.01 |
| COc1ccc(CCNC(=O)C2CC(c3ccc(C(F)(F)F)cc3)=NO2)cc1 (stereo not shown) | -6.74 |
| COc1cccc(C(=O)NC2CC3CCCC(C2)N3S(=O)(=O)c2ccccc2)c1 (stereo not shown) | -75.8 |
| CS(=O)Cc1cc(Oc2ccccc2)nc(-c2ccncc2)n1 (stereo not shown) | -16.5 |
| C=CCNC(=O)/C(=C/c1cccc([N+](=O)[O-])c1)NC(=O)c1ccccc1 | -31.2 |
| CCCCCCNCc1cccc(Br)c1.Cl | -11.3 |
| CCN(CC(=O)NC(=O)NC1CCCCC1)Cc1nc2ccccc2c(=O)[nH]1 | -8.1 |
| CO/N=C/c1ccc(N2CCN(C(=O)c3ccc(F)cc3)CC2)c([N+](=O)[O-])c1 | -78.3 |
| CC1Cc2nc(SCC(=O)N3CCCC3)n(C)c(=O)c2S1 (stereo not shown) | -7.79 |
| Cc1cc(OCC(=O)NCCCn2ccnc2)c2c(C)cc(=O)oc2c1 | -22.5 |
| CN1C=CC=C/C1=C1\SC(=S)N(C2CCCCC2)C1=O | -52.3 |
| CCOc1cc(N2CCOCC2)c(OCC)cc1NC(=O)CN1CCc2ccccc2C1 | 2.76 |
| O=C(/C=C/c1ccco1)N1CCN(S(=O)(=O)c2cccs2)CC1 | -7.4 |
| O=C(COC(=O)c1ccco1)NCc1ccc(Cl)cc1 | 4.21 |
| Cc1cc(C(F)F)nn1CC(=O)NC1CCCC1 | 1.56 |
| CCCn1c(NC(=O)c2ccc(C)cc2)nc2ccccc21 | -22.8 |
| COc1cccc(CC2(CO)CCN(Cc3cccn3-c3cccnc3)CC2)c1 | -47.7 |
